Bioassay records deposited in PubChem by National Center for Advancing Translational Sciences (NCATS).
D2 PAM-1 = Beta-Arrestin HTS for Positive Allosteric Modulators of the Human D2 Dopamine Receptor: Potentiators. D(2) dopamine receptor (Homo sapiens), P14416. DiscoveRx D2 beta-arrestin cells, luminescence, 90 min; 100% = 57 uM dopamine signal. potentiation, % (no concentration beside the values). 0.23% of 360,000 active. AID 624464, 2012; in the data active = potentiation above about 50%
Target sequence (P14416 whole entry, looked up): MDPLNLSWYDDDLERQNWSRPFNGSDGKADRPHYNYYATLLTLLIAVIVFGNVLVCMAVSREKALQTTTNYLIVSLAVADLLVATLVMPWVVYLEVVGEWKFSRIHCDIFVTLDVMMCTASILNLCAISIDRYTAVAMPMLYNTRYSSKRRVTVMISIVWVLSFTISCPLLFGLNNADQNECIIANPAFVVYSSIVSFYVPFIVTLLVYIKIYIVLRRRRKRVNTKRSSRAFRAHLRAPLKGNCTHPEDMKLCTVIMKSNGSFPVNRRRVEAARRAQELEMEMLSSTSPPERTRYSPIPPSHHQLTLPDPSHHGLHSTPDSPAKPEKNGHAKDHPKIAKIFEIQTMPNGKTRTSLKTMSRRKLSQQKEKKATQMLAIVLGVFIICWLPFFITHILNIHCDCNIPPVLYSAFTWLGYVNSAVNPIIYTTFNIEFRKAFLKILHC
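PathHunter D2 cells, attached overnight at 37 deg C, received compound in DMSO plus dopamine at EC20 (50 nM final) for 90 min at 37 deg C. Beta-arrestin recruitment was read as luminescence after 1 h with detection reagent at ambient temperature.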
D2 ag-1 = Beta-Arrestin HTS for Positive Allosteric Modulators of the Human D2 Dopamine Receptor: Agonists; activation, % (test concentration not listed); 0.084% of 360,000 active; DiscoveRx PathHunter D2 beta-arrestin, luminescence, 90 min; 100% = 57 uM dopamine signal; in the data active = activation above about 40%
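Agonist mode: compounds alone added to overnight-plated D2 PathHunter cells for 90 min at 37 C, with 57 uM final dopamine (EC100) defining full response. Beta-arrestin recruitment detected by chemiluminescent reagent, read after 1 h at ambient temperature.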
D2 antag = HTS Assay for Allosteric Antagonists of the Human D2 Dopamine Receptor: Primary Screen for Antagonists. D(2) dopamine receptor (Homo sapiens), P14416. HEK293 TREx D2 cells, calcium flux, dopamine EC80. inhibition, % at 10 µM. 2% of 340,000 active; in the data active = inhibition above about 30%; inactive = below that, where a call was filed; also: 0% is about no effect
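In this primary screen, negative modulation is detected by tracking calcium flux after an EC80 dopamine challenge in inducible HEK293 T-REx D2 cells preexposed to test compound for 180 s.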
D2 ag-2 = HTS Assay for Allosteric Agonists of the Human D2 Dopamine Receptor: Primary Screen for Agonists. activation, % at 2 µM. AID 485358, 2010. D(2) dopamine receptor (Homo sapiens), P14416. 0.53% of 340,000 active. HEK293 T-REx D2 cells, calcium flux agonist mode;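 active = activation over 3 SD above normal in the single-dose calcium agonist read, cut at about 30% in these data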; also: 0% is about no effect
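HEK293 Trex D2 cells, tetracycline-induced, o/n 30 C 5% CO2; no-wash Ca dye, RT 30–90 min; 10-cycle baseline, 23 nl cpd added, kinetic Ca read 180 s; agonist hits = positive Ca response.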
D2 PAM-2 = HTS Assay for Positive Allosteric Modulators of the Human D2 Dopamine Receptor: Primary Screen for Potentiators; D(2) dopamine receptor (Homo sapiens), P14416; HEK293 T-REx D2, calcium flux, EC20 dopamine potentiation; potentiation, % at 10 µM; 0.34% of 340,000 active; AID 485347, 2010;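 active = potentiation over 3 SD above the plate norm, cut at about 30% in these data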; also: 0% is about no effect
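Tetracycline-induced HEK293 T-REx cells force-coupled to calcium signalling expressed D2; compounds were pin-added after a 10 s baseline, read kinetically 180 s, then an EC20 dopamine challenge followed with a further 180 s calcium read.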
Starred values were filed as active, the others as inactive; ? = inconclusive; / = no result shown. Only some compounds are listed: those with a hit (about 2.4% of all), similar ones and a draw of the others.

SMILES	D2 PAM-1	D2 ag-1	D2 antag	D2 ag-2	D2 PAM-2
O=C(NC1CCCC1)c1cccc2c1C(=O)c1ccc(N3CCCCC3)cc1S2(=O)=O	-4	-7	20	4	37*
CNc1ccc2c3c(cccc13)C(=O)N(C)C2=O	18	5	72*	128*	-17
COc1ccc(C(=O)NC2CC3CCCC(C2)N3Cc2ccccc2)c(OC)c1 (stereo unspecified)	-1	0	86*	1	-23
CC(=O)Nc1ccc(NC(=O)CCc2c(C)nc3c(c(C)nn3-c3ccc(C)cc3)c2C)cc1	/	/	/	-1	9
CCCN(CC(=O)Nc1ccccc1C)C(=O)c1ccc(S(=O)(=O)N2CCCC2)cc1	-1	1	30*	1	-5
O=C1c2cccc3c([N+](=O)[O-])ccc(c23)C(=O)N1c1ccccn1	?	?	17	1	11
OCCN1CCN(C(=S)c2ccc(Br)cc2)CC1	-11	-3	55*	0	-7
O=C(CSc1ccc(F)cc1)NNC(=O)c1ccccc1Br	-1	-5	25	0	-15
COc1ccc(N(CC(=O)N2CCc3ccccc3C2)S(=O)(=O)c2ccc(C)cc2)cc1Cl	/	/	/	0	6
Cc1ccc(-n2nnnc2SCc2ccc(C(=O)O)cc2)cc1C	10	-1	30*	1	-8
Cc1ccc(Oc2nc3ccccn3c(=O)c2/C=C(\C#N)c2nc3ccccc3s2)c(C)c1	/	/	/	1	-1
O=C(CSc1nc2c(cnn2-c2cccc(Cl)c2)c(=O)[nH]1)NCC1CCCO1 (stereo unspecified)	1	8	39*	0	4
Cc1cc(C=C2C(=O)c3ccccc3C2=O)c(C)n1-c1ccc(Cl)cc1	-8	-3	33*	1	9
COc1cc(OC)c(NC(=O)N2CCc3cc(OC)c(OC)cc3C2CC(=O)O)cc1Cl (stereo unspecified)	/	/	/	2	2
Cc1ccc2[nH]c3c(N4CCN(Cc5ccc6c(c5)OCO6)CC4)ncnc3c2c1	/	/	/	/	-13
O=C(CCN1CCCCC1)c1ccc2c(c1)OCCO2	-20	-4	-27	2	6
COc1ccc(Br)cc1CNC(=O)c1cc2n(n1)CCCN(Cc1ccc(C)cc1)C2=O	/	/	/	2	0
CCCCC(=O)Nc1nc2c(s1)COc1ccccc1-2	-4	-1	52*	3	-5
CCOC(=O)N1CCN(Cc2nc3cc(NC(=O)C(C)C)ccc3n2C(C)C)CC1	/	/	/	-2	-3
CC(=O)c1ccc(NC(=O)c2cn(-c3ccccc3)nc2-c2ccncc2)cc1	-24	-3	-3	0	35*
CCOC(=O)c1cnc2ccccc2c1Nc1cccc(OC)c1	/	/	/	0	0
COc1ccccc1CNS(=O)(=O)c1ccc(F)c(C(=O)Nc2cc(Cl)ccc2OC)c1	/	/	/	-1	20
Cc1ccc(-c2nn3c(=O)cc(CN4CCN(C(=O)/C=C/c5ccccc5)CC4)nc3s2)cc1	/	/	/	0	5
CC1CCC2(CC1)NC(=O)N(NC(=O)c1cccc(N(C)C)c1)C2=O (stereo unspecified)	-1	2	33*	0	-9
Cc1ccc(NS(=O)(=O)c2ccc3nc(-c4ccccc4)[nH]c3c2)c(Cl)c1	/	/	/	1	-1
CCc1ccc(NCc2cc3cc(OC)c(OC)cc3n(CC(=O)Nc3cc(C)ccc3C)c2=O)cc1	/	/	/	10	2
Cn1c(=O)c(NC2CCCCC2)c2c3c(cccc31)C(=O)c1ccccc1-2	-1	4	60*	110*	-10
Cc1ccc(S(=O)(=O)N2CCCc3cc(NC(=O)c4ccc(C(F)(F)F)cc4)ccc32)cc1	/	/	/	2	-3
CCCN1C(=O)/C(=C/c2ccc(N3CCCC3)c(C)c2)NC1=S	-9	-3	/	/	/
O=C(NC1CCN(Cc2ccccc2)CC1)c1ccccc1	-23	-4	74*	0	-26
